The list is not random: actives were taken first. Their share in the collection is about 2.8%.
SNCA expr inhib = SNCA gene expression inhibition; HEK-293 SNCA-luciferase knock-in, luminescence, 24 h; Potency, µM (top dose mostly 57.2 µM), inactives show at the top dose activity change, negative = inhibition, actives largely listed as inhibitors; 140,000 compounds, 0.17% hits;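 also: potency is read from the fitted curve at half-maximal effect; plate controls were DMSO cells for no effect and cell-free wells for full effect; nearly all actives have a fitted effect of over 45% in size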
IP6K1 inhibitor = IP6K1 kinase inhibition; Q92551; 140,000 compounds, 0.81% hits; IP6K1 kinase, ADP-Glo luminescence, 2 h; hits give low values; activity change, % (series mostly up to about 58 µM); in the data active = activity change below about -25%; also: % is scaled to controls: 0 for no effect and ±100 for the full control effect
Target sequence (Q92551 whole entry, looked up): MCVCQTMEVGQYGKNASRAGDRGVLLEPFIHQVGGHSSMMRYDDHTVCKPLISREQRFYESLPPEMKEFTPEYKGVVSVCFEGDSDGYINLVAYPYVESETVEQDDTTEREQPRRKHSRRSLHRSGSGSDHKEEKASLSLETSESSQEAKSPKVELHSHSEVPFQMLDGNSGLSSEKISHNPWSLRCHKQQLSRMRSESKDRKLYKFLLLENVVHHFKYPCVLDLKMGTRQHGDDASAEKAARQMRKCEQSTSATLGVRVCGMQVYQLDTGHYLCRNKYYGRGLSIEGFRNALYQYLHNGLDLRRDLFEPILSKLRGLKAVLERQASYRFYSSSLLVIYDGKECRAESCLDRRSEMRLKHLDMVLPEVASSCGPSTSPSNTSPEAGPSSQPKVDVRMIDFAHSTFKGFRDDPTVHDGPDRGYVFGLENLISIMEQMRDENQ
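ADP-Glo luminescence measures ADP made by human IP6K1 during a 2 h RT reaction with ATP/IP6 (mix at 1.3 mM/130 uM); top library doses 57.5 and 19.1 uM final.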
SNCA viab count = counter-screen for SNCA expression inhibitors: cell viability; HEK-293-SNCA-luc viability, GF-AFC fluorescence, 24 h; Potency, µM (doses to about 57.1 µM), without a hit: at the highest dose activity change, negative = cytotoxicity, usual class: cytotoxic; 150,000 compounds, 0.12% hits;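 also: potency is read from the fitted curve at half-maximal effect; 0% = DMSO-treated cells and -100% = medium-only wells without cells; nearly all actives have a fitted effect of over 30% in size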
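Cytotoxicity counterscreen: after 24 h compound treatment of genome-edited SNCA-luciferase HEK-293 cells, live-cell protease substrate GF-AFC read by fluorescence after 30 min; activity scaled between DMSO (0%) and medium-only (-100%), curves Hill-fitted.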
KDM5B inhibitor = KDM5B demethylase inhibition; 220,000 compounds, 2.6% hits; Q9UGL1; KDM5B demethylase, FDH-coupled NADH fluorescence (FDH is formaldehyde dehydrogenase); Potency, µM (doses to about 57.7 µM), actives largely listed as inhibitors; also: potency is read from the fitted curve at half-maximal effect; 0% is about no effect; nearly all actives have a fitted effect of over 70% in size
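Coupled FDH/NAD⁺ fluorescence readout. KDM5BΔAP 200 nM final; compound titration, 10 min RT preincubation; substrate mix 12.5 µM H3K4me3, 25 µM 2-OG, 50 µM Fe(II), 100 µM ascorbate, 0.25 mM NAD⁺, 0.25 U/mL FDH; ΔRFU over 30 min.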
IP6K1 inh cnf = confirmation of human IP6K1 inhibitors; shares compounds with IP6K1 inhibitor; Potency, µM (series often up to 49 µM), for the others: top-dose activity change, negative = inhibition, usual class: inhibitors; 1,200 compounds, 13% hits; recombinant IP6K1 kinase, ADP-Glo luminescence, 2 h; AID 1645852; also: potency is read from the fitted curve at half-maximal effect; % is scaled to controls: 0 for no effect and ±100 for the full control effect; nearly all actives have a fitted effect of over 65% in size
Numbers without * were called inactive; i = inactive; ? = inconclusive; . = no result shown; ! = not confirmed by another sample; [ ] = dose if it differs, or a comment. Unless noted, calls follow the shape of the dose curve; as a rule, active = well fitted curve in the direction sought with a large enough effect; inconclusive = small, poorly fitted or top-dose-only effect, or another doubt; inactive = no such curve, though single readings can be large; an effect the other way counts as inactive or inconclusive.

SMILES	SNCA expr inhib	IP6K1 inhibitor	SNCA viab count	KDM5B inhibitor	IP6K1 inh cnf
COc1cc2c(cc1OCc1ccccc1)NC(=O)C21CCN(Cc2nccs2)CC1	35%[87.6 µM]	-33*	-17%[87.6 µM]	i	?
O=[S+]1([O-])NC2(CCN(Cc3cccnc3)C2)COc2ccncc21 (stereo not drawn)	-12%	2	3%	i	.
C=CC[C@]1(O)CC[C@H]2[C@@H]3CCC4=CC(=O)CCC4=C3C=C[C@@]21C	-27%[25.6 µM]	-45*	-9%[23.9 µM]	.	-16%
COc1cc2c(cc1OCc1ccccc1)NC(=O)C21CCN(c2ncc(F)cn2)CC1	-3%[87.6 µM]	-17	-21%[87.6 µM]	32µM*	.
Cc1ccccc1-c1ccc2n(c1=O)C[C@H]1C[C@@H]2CN(C(=O)NC(C)C)C1	-20%[87.6 µM]	1	3%[87.6 µM]	35µM*	.
O=C1Nc2ccccc2C12CCN(Cc1ccc(C(F)(F)F)cc1)CC2	?	-32*	-13%	i	?
Cc1ccc2c(n1)N(C)[C@H](CO)CCN(Cc1ccco1)C2	-3%[87.6 µM]	-4	4%[87.6 µM]	?	.
Cc1nc(-c2ccccc2Br)cc([C@H]2CN3CC[C@H]2C[C@@H]3CNC(=O)NC(C)C)n1	2%	4	-10%	?	.
COc1cc2c(cc1OC1CCCC1)NC(=O)C21CCN(Cc2nccs2)CC1	-14%[87.6 µM]	-20	-4%[87.6 µM]	i	.
CCOC(=O)CC(SP(=S)(OC)OC)C(=O)OCC (stereo not drawn)	2%[25.6 µM]	-70*!	-5%[23.9 µM]	.	18µM*
O=C(O)C(=O)N1C[C@@H]2C[C@H](C1)c1ccc(NS(=O)(=O)c3ccccc3)c(=O)n1C2	6%[87.6 µM]	13	2%[87.6 µM]	?	.
CC(C)Cc1nc2cccnc2n1C1CCNCC1	-7%	-33*	4%	i	12%
c1ccc(C2CN3CCCC3CN2)cc1 (stereo not drawn)	-6%[87.6 µM]	-5	-4%[87.6 µM]	?	.
Nc1nc(N2CC3CCC(C2)N3CC(F)(F)F)c2[nH]cnc2n1	66%	11	?	i	.
N#Cc1ccc([C@H]2CCCC[C@H]2O)cc1C(F)(F)F	.	9	5%	.	.
CC(=O)O[C@H]1C[C@@H](OC(C)=O)C(C)(C)C2C[C@@H](O)[C@]3(C)C(CC[C@@]4(C)[C@H](C5=CC(=O)OC5O)C[C@H]5O[C@]543)[C@]21C (stereo partly drawn)	.	2	21%[23.9 µM]	.	.
Cn1cc(C(=O)Nc2ccncc2)c2ccccc21	.	.	.	i	.
CN1CCN(C(=O)Cc2c[nH]c3ncc(-c4ccsc4)cc23)CC1	4%[87.6 µM]	-12	12%[87.6 µM]	40µM*	.
O=c1oc2ccccc2c(O)c1Cc1c(O)c2ccccc2oc1=O	-2%[25.6 µM]	-25*	-11%[23.9 µM]	.	.
CC(C)(O)/C=C/C(=O)[C@](C)(O)[C@H]1[C@H](O)C[C@@]2(C)[C@@H]3CC=C4[C@@H](C[C@H](O)C(=O)C4(C)C)[C@]3(C)C(=O)C[C@]12C	.	8	?	.	.
Cc1nc(-c2cccs2)cc([C@H]2CN3CC[C@H]2C[C@@H]3CNC(=O)C(C)(C)C)n1	-27%[87.6 µM]	23	8%[87.6 µM]	?	.
CC12Cc3cn[nH]c3C=C1CCC1C2CCC2(C)C1CCC2(C)O (stereo not drawn)	.	-47*	-3%	.	7.3µM*
CC(C)N(CCNC(=O)CN1CCCC1=O)C(C)C	-19%	-11	4%	.	.
O=C1OC(c2ccc(O)c(S(=O)(=O)O)c2)(c2ccc(O)c(S(=O)(=O)O)c2)c2c(Br)c(Br)c(Br)c(Br)c21	-38%[25.6 µM]	-65*	2%[23.9 µM]	.	21µM*
Cc1ccc([N+](=O)[O-])[c]2c1[O][Hg]2	?	-83*	?	.	1µM*
SMILES	SNCA expr inhib	IP6K1 inhibitor	SNCA viab count	KDM5B inhibitor	IP6K1 inh cnf
C=CCCOC(=O)N1C[C@H](C(=O)OCC)[C@H]2c3ccccc3N(CC3CC3)C(=O)[C@]21C	?	5	?	.	.
O=C1C2CCCCC1CN(Cc1ccccc1)C2	.	.	.	i	.
O=C1Nc2ccccc2C12CCN(Cc1cccc3ccccc13)CC2	-7%	-47*	-16%	i	?
COc1cc2c(cc1OCC1CC1)NC(=O)C21CCN(C(=O)c2cccnc2)CC1	9%[87.6 µM]	-25*	7%[87.6 µM]	i	-4%
COc1cc2c(cc1OCC1CC1)NC(=O)C21CCN(c2nc(C)cc(C)n2)CC1	?	-25*	-4%[87.6 µM]	i	2%
COc1ccc(-c2ccc3n(c2=O)C[C@H]2C[C@@H]3CN(S(C)(=O)=O)C2)cc1	14%[87.6 µM]	-5	1%[87.6 µM]	40µM*	.
CCOC(=O)[C@H]1CN(C(=O)c2cc(C)oc2C)[C@]2(C)C(=O)N(C)c3ccccc3[C@H]12	-19%[25.6 µM]	5	-4%[23.9 µM]	.	.
COc1cc(-c2c(C#N)c(N)nc3c2c(=O)nc2sccn23)ccc1OCc1cccc(C)c1	.	.	.	i	.
CC(=O)[O][Hg][c]1ccccc1	?	-61*	?	.	0.65µM*
CN(C)c1cc2c(cc1Sc1nc3c(N)nccc3n1CCNCC(C)(C)C)OCO2	.	-6	?	.	.
COc1ccc2c(c[n+](C)c3c4cc5c(cc4ccc23)OCO5)c1OC	?	.	?	.	?
c1ccc(CCNCC2CCCCC2)cc1	.	.	.	i	.
CN(C)CC(=O)Nc1ccc2n(c1=O)C[C@H]1C[C@@H]2CN(C(=O)c2ccc(F)cc2)C1	-12%[87.6 µM]	-5	3%[87.6 µM]	i	.

Assay outcomes (PubChem)
